{
  "source": "PubChem BioAssay (NCI)",
  "note": "Values joined by “and” are separate entries in the source; they are usually repeats but may differ in a detail not shown here. Equal entries are not always repeated. About 83,000 compounds went through this panel and 20% of them were active in at least one assay; those are over-represented in the sample as a whole.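 The endpoint reported here, percent growth, reads 100 for growth as untreated, 0 for no net growth and -100 for all cells dead.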 Active and inactive are the calls of the source.",
  "data": [
    {"system": "NCI/ADR-RES ovarian", "test": "NCI-60 one-dose screen, 48 h (100 = growth as untreated, 0 = no growth, -100 = all killed)", "conditions": "10 µM", "procedure": "(§1) Growth inhibition of the NCI/ADR-RES human […] tumor cell line is measured as a screen for anti-cancer activity. Cells are grown in 96 well plates and exposed to the test compound for 48 hours. Compounds are tested at a single concentration, which is 10^-5 M for most compounds. The reported endpoint is percent growth (GI% or GIPRCNT), where numbers from 0 - 100% represent growth inhibition, and numbers from -100% - 0 represent cell death. For example, a value of 40 represents 60% growth inhibition. A value of 0 means no net growth occurred over the course of the experiment. A value of -40 indicates 40% of cells at the beginning of the experiment died by the end of the experiment. A value of -100 means all cells are dead at the end of the experiment.\n(§2) NCI-60 Human Tumor Cell Lines Screen was performed using the standard one-dose NCI protocol, which is described in more detail at https://dtp.cancer.gov/discovery_development/nci-60/default.htm.\n(§3) Compounds with GIPRCNT values below 10 were considered active. Activity score was based on GIPRCNT using the following formula: […]\n(§4) Score is 0 for GIPRCNT values of 100 or above, 50 for GIPRCNT values of 0, and 100 for GIPRCNT values of -100.", "values": [
      {"smiles": "COc1ccc(Cl)cc1C(=O)NCCc1ccc(S(=O)(=O)NC(=O)NC2CCCCC2)cc1", "growth": "103% (inactive) and 107% (inactive)"},
      {"smiles": "O=C(O)c1sccc1O", "growth": "81.5% (inactive)"}
    ]},
    {"system": "NCI/ADR-RES ovarian", "test": "NCI-60 one-dose screen, 48 h (100 = growth as untreated, 0 = no growth, -100 = all killed)", "conditions": "10 µM unless noted", "procedure": "as §1, §2, §3, §4", "values": [
      {"smiles": "Cc1ccc(S(=O)(=O)Nc2nc3ccccc3nc2Nc2ccc3nsnc3c2)cc1", "growth": "62.8% (inactive) and 43.2% (inactive)"},
      {"smiles": "CC(=O)NC(Cc1ccccc1)C(=O)Oc1ccc2ccccc2c1", "note": "(stereo unspecified)", "growth": "98.4% (inactive) and 105% (inactive)"},
      {"smiles": "Cc1cccc(/C=C\\C(=O)c2ccc(Cl)cc2)c1", "growth": "101% (inactive) and 99.2% (inactive)"},
      {"smiles": "Oc1c(CN2CCCCC2)ccc2cccnc12", "growth": "7.05% (active) and 4.34% (active)"},
      {"smiles": "Oc1ccccc1/C=N\\NC(=S)N/N=C/c1ccccc1O", "growth": "13.5% (inactive) and 19.6% (inactive)"},
      {"smiles": "CC(O)(CC(=O)CC(=O)c1ccccc1)c1ccccc1", "note": "(stereo unspecified)", "growth": "83.1% (inactive) and 72.9% (inactive)"},
      {"smiles": "CCOc1ccc2c(S(=O)(=O)O)cccc2c1[N+](=O)[O-]", "growth": "103% (inactive) and 106% (inactive)"},
      {"smiles": "CCC(O)c1ccccc1", "note": "(stereo unspecified)", "growth": "112% (inactive) and 118% (inactive)"},
      {"smiles": "CC(=O)C(/C=N/C(N)=O)=C(/C)O", "growth": "99.4% (inactive)"},
      {"smiles": "COc1cc(/C=N/Nc2nc3c([nH]2)c(=O)n(C)c(=O)n3C)ccc1O", "growth": "109% (inactive) and 111% (inactive)"},
      {"smiles": "N#C/C(=C1C=C/C(=N/O)C(Br)=C/1)c1ccccc1", "growth": "9.55% (active)"},
      {"smiles": "Nc1ccc2ccc(N)cc2c1", "growth": "73.5% (inactive)"},
      {"smiles": "COc1ccc(S(=O)(=O)N2CCOCC2)cc1NC(=O)c1[nH]c(C)c2c1CCCCC2=O", "growth": "107% (inactive) and 79.1% (inactive)"},
      {"smiles": "O=[N+]([O-])c1ccc(/C=N\\NC(=S)Nc2ccc(F)cc2)cc1", "growth": "100% (inactive) and 89.8% (inactive)"},
      {"smiles": "O=C(/C=C\\c1ccnc2ccccc12)c1ccc([N+](=O)[O-])cc1", "growth": "81.6% (inactive) and 67.4% (inactive)"},
      {"smiles": "Cc1ccc(S(=O)(=O)Nc2ccc3cc([N+](=O)[O-])ccc3c2[N+](=O)[O-])cc1", "growth": "79.5% (inactive) and 105% (inactive)"},
      {"smiles": "CCc1c(CC(=O)O)c2cc(C)ccc2n1Cc1ccc(Cl)cc1", "growth": "98.4% (inactive) and 98.7% (inactive)"},
      {"smiles": "CNc1ccc2nc3ccc(=[N+](C)C)cc-3sc2c1", "growth": "2.25% (active) and 1.64% (active)"},
      {"smiles": "CO/N=C/C=C\\C(=O)N/C=C/C[C@H]1/C=C/[C@H](O)/C=C\\C=C\\c2cccc(O)c2C(=O)O1", "growth": "44.4% (inactive) and 32.6% (inactive)"},
      {"smiles": "O=C1NC(=O)C2(CCc3ccccc32)N1", "note": "(stereo unspecified)", "growth": "109% (inactive) and 92.5% (inactive)"},
      {"smiles": "CC(=O)Nc1ccc2cc3ccc(NC(C)=O)cc3nc2c1", "growth": "99.9% (inactive) and 97.7% (inactive)"},
      {"smiles": "O=C(/C=C/c1ccccn1)c1ccccc1O", "growth": "73.9% (inactive) and 93.4% (inactive)"},
      {"smiles": "O=S1(=O)CC(Br)C(Br)C1", "note": "(stereo unspecified)", "growth": "68.5% (inactive) and 110% (inactive)"},
      {"smiles": "COc1cc(Nc2nc3ccccc3nc2NS(=O)(=O)c2ccc(NC(=O)c3ccc(C)c(OC)c3)cc2)cc(OC)c1", "growth": "75.5% (inactive) and 2.39% (active)"},
      {"smiles": "COc1ccc(-c2cn[nH]c2-c2cc(OC)c(OC)c(OC)c2)cc1N", "growth": "-5.9% (active) and 4.84% (active)"},
      {"smiles": "Cc1cc(O)c2c(c1)C(=O)c1cc(O)cc(O)c1C2=O", "growth": "91.6% (inactive) and 101% (inactive)"},
      {"smiles": "O=C(O)c1cc(C(=O)O)cc([N+](=O)[O-])c1", "growth": "106% (inactive)"},
      {"smiles": "CC1=C[C@H]2c3c(c(O)c(O)c4oc5cc(O)cc(O)c5c(=O)c34)[C@H](c3cc(O)c(O)c4oc5cc(O)cc(O)c5c(=O)c34)[C@H]2C(C)(C)C1", "growth": "55.8% (inactive) and 23.7% (inactive)"},
      {"smiles": "CN(C)CCCN1c2ccccc2Sc2ccc(Cl)cc21", "growth": "85% (inactive) and 109% (inactive) and 89.5% (inactive)"},
      {"smiles": "COc1ccc(NC(=S)Nc2ccccn2)cc1", "growth": "99.8% (inactive)"},
      {"smiles": "CC(O)Cn1cnc2c1c(=O)n(C)c(=O)n2C", "note": "(stereo unspecified)", "growth": "112% (inactive)"},
      {"smiles": "COC(=O)[C@H]1CCCN1C(=O)C1CCCN1C(=O)[C@@H](Cc1ccccc1)NC(=S)Nc1cc(C(F)(F)F)cc(C(F)(F)F)c1", "note": "(stereo partly specified)", "growth": "109% (inactive) and 93.9% (inactive)"},
      {"smiles": "CC(=O)c1ccc2c(c1)N(CCCN1CCN(CCO)CC1)c1ccccc1S2", "growth": "95.6% (inactive) and 45.8% (inactive)"},
      {"smiles": "O=C(Oc1cccc(OC(=O)c2ccccc2)c1)c1ccccc1", "growth": "95.5% (inactive) and 97.7% (inactive)"},
      {"smiles": "COc1ccc2ccccc2c1/C=N/N1CCCCC1", "growth": "90.9% (inactive)"},
      {"smiles": "Cc1cc(O)c(C(C)C)cc1S(=O)(=O)O", "note": "(tested in a mixture with another compound)", "growth": "95.3% (inactive) and 2.8% (active) and 111% (inactive)"},
      {"smiles": "CC(=O)Nc1cccc2c1CCCC2", "growth": "97.6% (inactive) and 96.9% (inactive)"}
    ]},
    {"system": "NCI/ADR-RES ovarian", "test": "NCI-60 one-dose screen, 48 h (100 = growth as untreated, 0 = no growth, -100 = all killed)", "conditions": "100 µM", "procedure": "as §1, §2, §3, §4", "values": [
      {"smiles": "COc1ccc(Cl)cc1C(=O)NCCc1ccc(S(=O)(=O)NC(=O)NC2CCCCC2)cc1", "growth": "76.6% (inactive)"},
      {"smiles": "O=C(O)c1sccc1O", "growth": "36% (inactive)"}
    ]}
  ]
}
